Drawing on PubChem BioAssay, this text covers viability for 39 molecules.

The experiment can be described thus: reversal of MRP1-mediated doxorubicin resistance, pilot screen, H69AR cells, doxorubicin co-treatment (AID 601). Particulars: H69AR cells + 2 uM doxorubicin, CellTiter-Glo, 72 h; measured here: viability with 2 uM doxorubicin; at 10 µM; stronger effect = lower value.
As for `CCOC(=O)c1sc(NC(=O)c2c(C)nn(Cc3ccccc3)c2C)cc1C`, the viability (as a rule, the share of living cells, or the viability signal relative to a control) is 46.8%.

On to `Cc1nn(-c2nc3ccccc3s2)c(C)c1Oc1ccccc1O`, for which the viability was found to be 67%.

Consider `Cc1cc(C)c2c(n1)nn1c(N3CCN(c4ccccc4C)CC3)cc(C)nc21`, for which the viability was found to be 73.6%.

`COc1ccc(-c2noc(CCC(=O)NCCCN3CCC(Cc4ccccc4)CC3)n2)cc1`: the viability came out at 64.4%.

Take `Cc1[nH]nc(N=CC2=C(O)CC(C)(C)CC2=O)c1-c1ccc(Cl)cc1`: the viability came to 38.9%.

Regarding `c1ccc2c(-c3nc(C4CCCCC4)no3)cc(-c3ccncc3)nc2c1`, the viability was determined as 49.4%.

Consider `CCCc1nc2ccccc2c(=O)n1NC(=O)c1c(O)c2cccc3c2n(c1=O)CCC3`, for which the viability came to 72.1%.

`Cc1csc2ncc(C(=O)Nc3ccccc3Cl)c(=O)n12`: the viability stood at 44.5%.

Take `CN1CC=C2C(C#N)=C(N)C(C#N)(C#N)[C@H](c3cccc(Cl)c3)C2C1` (some centres undefined): the viability was 22.1%.

Turning to `O=C(NC1CCc2ccccc21)C1CCN(S(=O)(=O)c2ccc(-n3cnnn3)cc2)CC1` (centres undefined), the viability came out at 63.5%.

`N#CC(C(=O)C1CCCCC1)c1nc2ccccc2[nH]1` (centres undefined): the viability turned out to be 76.1%.

Take `Cc1nc2ccccc2c(=O)n1NC(=O)c1c(O)c2c(n(CC(C)C)c1=O)CCCC2`: the viability amounted to 66.3%.

Regarding `COc1ccc(Br)cc1C1N2CC3(C)CN1CC(C)(C2)C3=O` (centres undefined), the viability amounted to 87.3%.

Regarding `CCn1cc(C(=O)OCC(=O)OC2CC(C)CCC2C(C)C)c(=O)c2ccc(C)nc21` (centres undefined), the viability worked out at 46.3%.

`CCCNC(=O)c1c(N)n(-c2cc(OC)cc(OC)c2)c2nc3ccccc3nc12`: the viability is 66.7%.

Regarding `CCCc1cc(-c2n[nH]c(C)c2-c2ccc(C(=O)OCC)o2)c(O)cc1O`, the viability was 38.2%.

As to `N#CC1=C(N)n2c(s/c(=C\c3ccco3)c2=O)=C(C#N)C1c1ccco1` (centres undefined), the viability was determined as 58%.

In the case of `CC1=C(C(=O)OC2CCCCC2)C(c2ccc(C)o2)C2=C(CC(C)(C)CC2=O)N1` (centres undefined), the viability stood at 37.4%.

As to `O=C(Nc1sc2c(c1C(=O)NCc1ccco1)CCCC2)c1ccc2c(c1)OCO2`, the viability came to 72.7%.

Take `COc1ccc(CC(=O)NCc2cccs2)cc1`: the viability is 77.9%.

For the molecule `COc1ccc(/C=N/n2cc(-c3ccc(OC)cc3)nc2N)cc1`, the viability worked out at 63.6%.

Take `CCn1c(CNc2ccc(OC)cc2)nnc1SCC(=O)c1ccc(OC)cc1`: the viability came to 65.5%.

For the molecule `Cc1ccccc1OCCCN1C(=O)C(=O)c2cccc(C)c21`, the viability is 49.4%.

With `CCOC(=O)c1sc(NC(=O)CSc2n[nH]c(-c3ccccc3)n2)c(C#N)c1C`, the viability is 32%.

Turning to `CCSc1nnc(NC(=O)c2ccccn2)s1`, the viability was determined as 34.8%.

Take `CCOc1cccc(-n2nnnc2-c2ccc(OC)cc2)c1`: the viability was 60.4%.

On to `O=C(NCc1ccco1)c1cc2c(s1)CSC2`, for which the viability worked out at 83.6%.

Regarding `CC(=O)c1ccccc1Oc1nc(CN2CCOCC2)nc2scc(-c3cccs3)c12`, the viability was determined as 17.1%.

For `C=CCn1c(N)c(C(=O)OC(C)(C)C)c2nc3ccccc3nc21`, the viability was found to be 66.7%.

As for `CCOC(=O)c1sc(Nc2nc3c(OC)cccc3s2)nc1C`, the viability was 66.6%.

Consider `COc1ccc(N2CCN(Cc3cc(=O)oc4cc(C)c(Cl)c(C)c34)CC2)cc1`, for which the viability was determined as 75.8%.

Turning to `O=C(c1cc(-c2ccco2)nn1-c1cccc(Cl)c1)N1CCCCC1`, the viability stood at 79.2%.

In the case of `CCOC(=O)c1sc2nc(N3CCCC3)c3c(c2c1N)CC(C)(C)OC3`, the viability was found to be 65.9%.

As to `CCC(Sc1nc2n[nH]c(C)c2c(=N)n1-c1cc(Cl)ccc1C)C(=O)N1CCOCC1` (centres undefined), the viability is 17%.

On to `O=C(Nc1ccc(F)cc1)N(Cc1ccco1)Cc1cc2cc3c(cc2[nH]c1=O)OCO3`, for which the viability is 19.6%.

For the molecule `N#CC1=C(SCC(=O)NC23CC4CC(CC(C4)C2)C3)NC(=O)C(C#N)C12CCCCC2` (centres undefined), the viability is 41%.

For `CCOC(=O)c1nnc2cc(-c3ccc(Br)cc3)nn2c1C`, the viability worked out at 43.6%.

On to `CCOC(=O)c1c(NC(=O)Cn2c(C)nc3ccccc32)sc2c1CCC2`, for which the viability is 54.7%.

Take `COc1ccc(C2=NOC(C(=O)Nc3cc(Br)ccc3O)C2)cc1OC` (centres undefined): the viability stood at 70.6%.
